Assay results published in PubChem BioAssay AID1159580 (chemical genetic matrix, 2015).
The campaign covered roughly 5,500 compounds. About 2,000 (36%) were called active. Roughly 18% stayed inconclusive and do not appear here. The list shows a part of the results. Unmarked numbers belong to inactive results. Rule as the data show it: active = normalized growth mostly below about 0.91 (no sharp cut-off); inconclusive = no clear call, values can overlap the other calls; inactive = mostly above about 0.92.

Assay: chemical genetic growth profiling, strain panel (AID 1159580);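 also: tested at 20 µM; growth read once vehicle control cultures reached saturation at 30 °C; 1 = growth at the plate median or of vehicle wells; lower values mean less growth of the strain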
Conditions: growth OD
[1] = S. cerevisiae deletion strains, locus YAL013W, strain DEP1, stronger effect = lower value
[2] = S. cerevisiae deletion strains, locus YAL040C, strain CLN3, stronger effect = lower value
[3] = S. cerevisiae deletion strains, locus YCL061C, strain MRC1 (second series), stronger effect = lower value
[4] = S. cerevisiae deletion strains, locus YDR150W, strain NUM1, stronger effect = lower value
[5] = S. cerevisiae deletion strains, locus YDR363W, strain ESC2, stronger effect = lower value
[6] = S. cerevisiae deletion strains, locus YER002W, strain NOP16, stronger effect = lower value
[7] = S. cerevisiae deletion strains, locus YGR078C, strain PAC10, stronger effect = lower value
[8] = S. cerevisiae deletion strains, locus YJR075W, strain HOC1, stronger effect = lower value
[9] = S. cerevisiae deletion strains, locus YMR263W, strain SAP30, stronger effect = lower value
[10] = S. cerevisiae deletion strains, locus YMR307W, strain GAS1, stronger effect = lower value
[11] = S. cerevisiae deletion strains, locus YNL153C, strain GIM3, stronger effect = lower value
[12] = S. cerevisiae deletion strains, locus YNL175C, strain NOP13, stronger effect = lower value
[13] = S. cerevisiae deletion strains, locus YNL197C, strain WHI3, stronger effect = lower value
[14] = S. cerevisiae deletion strains, locus YNL224C, strain SQS1, stronger effect = lower value
[15] = S. cerevisiae deletion strains, locus YNL322C, strain KRE1, stronger effect = lower value
[16] = S. cerevisiae deletion strains, locus YOR083W, strain WHI5 (second series), stronger effect = lower value
[17] = S. cerevisiae deletion strains, locus YPL241C, strain CIN2, stronger effect = lower value
[18] = S. cerevisiae deletion strains, locus YPL055C, strain LGE1, stronger effect = lower value
[19] = S. cerevisiae deletion strains, locus YNL128W, strain TEP1, stronger effect = lower value
[20] = S. cerevisiae deletion strains, locus YBR229C, strain ROT2, stronger effect = lower value
[21] = S. cerevisiae deletion strains, locus YDL101C, strain DUN1, stronger effect = lower value
[22] = S. cerevisiae deletion strains, locus YDL134C, strain PPH21, stronger effect = lower value
[23] = S. cerevisiae deletion strains, locus YHR030C, strain SLT2, stronger effect = lower value
[24] = S. cerevisiae deletion strains, locus YJR043C, strain POL32, stronger effect = lower value
[25] = S. cerevisiae deletion strains, locus YLR039C, strain RIC1, stronger effect = lower value
[26] = S. cerevisiae deletion strains, locus YLR262C, strain YPT6, stronger effect = lower value
[27] = S. cerevisiae deletion strains, locus YOL006C, strain TOP1, stronger effect = lower value
[28] = S. cerevisiae deletion strains, locus YGR229C, strain SMI1, stronger effect = lower value

N#CC(=C(\N)Sc1ccccc1N)/C(C#N)=C(/N)Sc1ccccc1N
normalized growth [1]: 0.988
normalized growth [2]: 0.974
normalized growth [3]: 1.01
normalized growth [4]: 1.01
normalized growth [5]: 1
normalized growth [6]: 1
normalized growth [7]: 0.99
normalized growth [8]: 0.97
normalized growth [9]: 1
normalized growth [10]: 0.995
normalized growth [11]: 0.923
normalized growth [12]: 0.981
normalized growth [13]: 0.971
normalized growth [14]: 0.973
normalized growth [15]: 0.988
normalized growth [16]: 0.763 (active)
normalized growth [17]: 1.01

Cc1nc(N=Nc2cc(S(=O)(=O)O)c3cc([N+](=O)[O-])cc(S(=O)(=O)O)c3c2)c(COP(=O)(O)O)c(C=O)c1O
normalized growth [1]: 0.999
normalized growth [2]: 1.02
normalized growth [3]: 1
normalized growth [4]: 0.995
normalized growth [5]: 1.01
normalized growth [6]: 1.02
normalized growth [7]: 1
normalized growth [8]: 1
normalized growth [12]: 0.997
normalized growth [13]: 1
normalized growth [14]: 1.01
normalized growth [16]: 1.01
normalized growth [18]: 1.02

NC(N)=NC(N)=Nc1cccc(Cl)c1
normalized growth [1]: 1.01
normalized growth [2]: 1
normalized growth [3]: 1.01
normalized growth [5]: 0.999
normalized growth [6]: 0.993
normalized growth [8]: 1
normalized growth [9]: 0.999
normalized growth [19]: 1.03
normalized growth [11]: 1
normalized growth [12]: 1.01
normalized growth [13]: 1.04
normalized growth [14]: 1.01
normalized growth [15]: 0.995
normalized growth [16]: 1.05
normalized growth [18]: 1

NC(N)=NC(N)=Nc1cc(Cl)cc(Cl)c1
normalized growth [1]: 1
normalized growth [20]: 1.01
normalized growth [21]: 1
normalized growth [22]: 1.01
normalized growth [4]: 0.919
normalized growth (S. cerevisiae deletion strains, locus YEL061C, strain CIN8, stronger effect = lower value): 1.02
normalized growth [7]: 1
normalized growth [23]: 0.98
normalized growth (S. cerevisiae deletion strains, locus YHR087W, strain rtc3, stronger effect = lower value): 1.01
normalized growth (S. cerevisiae deletion strains, locus YJL187C, strain SWE1, stronger effect = lower value): 1.01
normalized growth [24]: 0.999
normalized growth [8]: 0.972
normalized growth [25]: 0.975
normalized growth (S. cerevisiae deletion strains, locus YLR058C, strain SHM2 (second series), stronger effect = lower value): 0.999
normalized growth (S. cerevisiae deletion strains, locus YLR085C, strain ARP6, stronger effect = lower value): 1.03
normalized growth [26]: 1
normalized growth (S. cerevisiae deletion strains, locus YML094W, strain GIM5, stronger effect = lower value): 1.03
normalized growth (S. cerevisiae deletion strains, locus YMR219W, strain ESC1, stronger effect = lower value): 0.99
normalized growth [9]: 0.987
normalized growth [10]: 0.889
normalized growth [11]: 0.983
normalized growth (S. cerevisiae deletion strains, locus YNL298W, strain CLA4 (second series), stronger effect = lower value): 1.03
normalized growth [15]: 0.999
normalized growth (S. cerevisiae deletion strains, locus YNR030W, strain Alg12, stronger effect = lower value): 1.02
normalized growth [27]: 1.06
normalized growth [18]: 0.884
normalized growth [17]: 1.01
normalized growth (S. cerevisiae deletion strains, locus YPR135W, strain CTF4, stronger effect = lower value): 1.15

NC(N)=Nc1ccc(Cl)cc1
normalized growth [1]: 1.01
normalized growth (S. cerevisiae deletion strains, locus YBR021W, strain FUR4, stronger effect = lower value): 1.01
normalized growth [20]: 1.01
normalized growth (S. cerevisiae deletion strains, locus YCL029C, strain bik1, stronger effect = lower value): 1
normalized growth (S. cerevisiae deletion strains, locus YDL035C, strain GPR1, stronger effect = lower value): 1.02
normalized growth (S. cerevisiae deletion strains, locus YDL074C, strain BRE1, stronger effect = lower value): 1.04
normalized growth [21]: 1.03
normalized growth [22]: 1.02
normalized growth (S. cerevisiae deletion strains, locus YDL185W, strain tfp1, stronger effect = lower value): 1.01
normalized growth (S. cerevisiae deletion strains, locus YDL192W, strain arf1, stronger effect = lower value): 1.01
normalized growth (S. cerevisiae deletion strains, locus YDR101C, strain arx1, stronger effect = lower value): 0.99
normalized growth [4]: 1.02
normalized growth (S. cerevisiae deletion strains, locus YDR162C, strain NBP2, stronger effect = lower value): 1.02
normalized growth (S. cerevisiae deletion strains, locus YDR318W, strain mcm21, stronger effect = lower value): 0.997
normalized growth (S. cerevisiae deletion strains, locus YDR388W, stronger effect = lower value): 0.997
normalized growth (S. cerevisiae deletion strains, locus YDR502C, strain sam2, stronger effect = lower value): 1
normalized growth (S. cerevisiae deletion strains, locus YER110C, stronger effect = lower value): 0.996
normalized growth (S. cerevisiae deletion strains, locus YER155C, strain BEM2, stronger effect = lower value): 1.01
normalized growth (S. cerevisiae deletion strains, locus YER167W, strain BCK2, stronger effect = lower value): 1.03
normalized growth (S. cerevisiae deletion strains, locus YGL078C, strain dbp3, stronger effect = lower value): 0.996
normalized growth (S. cerevisiae deletion strains, locus YGL086W, strain mad1, stronger effect = lower value): 1
normalized growth (S. cerevisiae deletion strains, locus YGL248W, strain PDE1, stronger effect = lower value): 1.01
normalized growth [7]: 1.02
normalized growth (S. cerevisiae deletion strains, locus YGR135W, strain pre9, stronger effect = lower value): 0.998
normalized growth [28]: 1.03
normalized growth (S. cerevisiae deletion strains, locus YGR252W, strain gcn5, stronger effect = lower value): 0.972
normalized growth [23]: 1
normalized growth (S. cerevisiae deletion strains, locus YHR079C, strain IRE1 (second series), stronger effect = lower value): 1
normalized growth (S. cerevisiae deletion strains, locus YHR094C, strain hxt1, stronger effect = lower value): 0.988
normalized growth (S. cerevisiae deletion strains, locus YHR129C, strain ARP1, stronger effect = lower value): 1.01
normalized growth (S. cerevisiae deletion strains, locus YHR200W, strain rpn10, stronger effect = lower value): 0.999
normalized growth (S. cerevisiae deletion strains, locus YIL066C, strain RNR3, stronger effect = lower value): 1.02
normalized growth (S. cerevisiae deletion strains, locus YIL073C, strain SPO22, stronger effect = lower value): 1.09
normalized growth (S. cerevisiae deletion strains, locus YIL125W, strain kgd1, stronger effect = lower value): 1
normalized growth (S. cerevisiae deletion strains, locus YIR030C, strain dcg1, stronger effect = lower value): 0.992
normalized growth (S. cerevisiae deletion strains, locus YJL095W, strain BCK1, stronger effect = lower value): 1.02
normalized growth (S. cerevisiae deletion strains, locus YJL134W, strain LCB3, stronger effect = lower value): 1.01
normalized growth (S. cerevisiae deletion strains, locus YJL168C, strain set2, stronger effect = lower value): 1
normalized growth (S. cerevisiae deletion strains, locus YJL187C, strain SWE1 (second series), stronger effect = lower value): 1.01
normalized growth [24]: 1.17 [resistant] (active)
normalized growth [8]: 1.01
normalized growth (S. cerevisiae deletion strains, locus YKL009W, strain mrt4, stronger effect = lower value): 0.987
normalized growth (S. cerevisiae deletion strains, locus YKL068W, stronger effect = lower value): 0.988
normalized growth (S. cerevisiae deletion strains, locus YKL085W, strain MDH1 (second series), stronger effect = lower value): 1.01
normalized growth (S. cerevisiae deletion strains, locus YKL085W, strain MDH1, stronger effect = lower value): 1.01
normalized growth (S. cerevisiae deletion strains, locus YKL190W, strain CNB1, stronger effect = lower value): 1.02
normalized growth (S. cerevisiae deletion strains, locus YKR001C, strain vps1, stronger effect = lower value): 0.999
normalized growth [25]: 1.1
normalized growth (S. cerevisiae deletion strains, locus YLR058C, strain SHM2, stronger effect = lower value): 1.01
normalized growth (S. cerevisiae deletion strains, locus YLR102C, strain apc9, stronger effect = lower value): 0.998
normalized growth [26]: 1.07
normalized growth (S. cerevisiae deletion strains, locus YLR268W, strain sec22, stronger effect = lower value): 0.996
normalized growth (S. cerevisiae deletion strains, locus YLR330W, strain CHS5, stronger effect = lower value): 1.02
normalized growth (S. cerevisiae deletion strains, locus YLR342W, strain FKS1 (second series), stronger effect = lower value): 1.05
normalized growth (S. cerevisiae deletion strains, locus YLR371W, strain rom2, stronger effect = lower value): 0.996
normalized growth (S. cerevisiae deletion strains, locus YLR418C, strain cdc73, stronger effect = lower value): 1
normalized growth (S. cerevisiae deletion strains, locus YML016C, strain PPZ1, stronger effect = lower value): 1.02
normalized growth (S. cerevisiae deletion strains, locus YML032C, strain rad52, stronger effect = lower value): 0.961
normalized growth (S. cerevisiae deletion strains, locus YML124C, strain tub3, stronger effect = lower value): 0.99
normalized growth (S. cerevisiae deletion strains, locus YMR078C, strain ctf18, stronger effect = lower value): 0.995
normalized growth (S. cerevisiae deletion strains, locus YMR223W, strain ubp8, stronger effect = lower value): 0.998
normalized growth [9]: 1.02
normalized growth [10]: 1.01
normalized growth (S. cerevisiae deletion strains, locus YNL067W, strain RPL9B, stronger effect = lower value): 1.01
normalized growth [19]: 1.05
normalized growth [11]: 1.02
normalized growth (S. cerevisiae deletion strains, locus YNL233W, strain BNI4, stronger effect = lower value): 1.01
normalized growth (S. cerevisiae deletion strains, locus YNL250W, strain rad50, stronger effect = lower value): 0.984
normalized growth (S. cerevisiae deletion strains, locus YNL271C, strain bni1, stronger effect = lower value): 1
normalized growth (S. cerevisiae deletion strains, locus YNL298W, strain CLA4, stronger effect = lower value): 0.997
normalized growth (S. cerevisiae deletion strains, locus YNL307C, strain MCK1, stronger effect = lower value): 1
normalized growth [15]: 1.01
normalized growth (S. cerevisiae deletion strains, locus YNR052C, strain pop2, stronger effect = lower value): 0.993
normalized growth [27]: 1.18
normalized growth (S. cerevisiae deletion strains, locus YOL012C, strain htz1): 1.11
normalized growth (S. cerevisiae deletion strains, locus YOL147C, strain pex11, stronger effect = lower value): 0.995
normalized growth (S. cerevisiae deletion strains, locus YOR061W, strain CKA2, stronger effect = lower value): 1.02
normalized growth (S. cerevisiae deletion strains, locus YOR069W, strain VPS5, stronger effect = lower value): 1.11 [resistant] (active)
normalized growth (S. cerevisiae deletion strains, locus YOR136W, strain idh2, stronger effect = lower value): 0.997
normalized growth (S. cerevisiae deletion strains, locus YOR144C, strain elg1, stronger effect = lower value): 0.984
normalized growth (S. cerevisiae deletion strains, locus YOR184W, strain ser1, stronger effect = lower value): 1.02
normalized growth (S. cerevisiae deletion strains, locus YOR316C, strain cot1, stronger effect = lower value): 1
normalized growth [18]: 1.05
normalized growth (S. cerevisiae deletion strains, locus YPR119W, strain clb2, stronger effect = lower value): 0.988
normalized growth (S. cerevisiae deletion strains, locus YPR141C, strain kar3, stronger effect = lower value): 0.997
normalized growth (S. cerevisiae deletion strains, locus YPR163C, strain tif3, stronger effect = lower value): 0.997
normalized growth (S. cerevisiae deletion strains, locus YPR167C, strain met16, stronger effect = lower value): 0.997
normalized growth (S. cerevisiae deletion strains, strain wtn01, stronger effect = lower value): 0.999
normalized growth (S. cerevisiae strains, strain wild type, stronger effect = lower value): 1.01

CC(=O)NC(CS)C(=O)O (stereo not drawn)
normalized growth [2]: 0.975
normalized growth [3]: 0.993
normalized growth [5]: 1.03
normalized growth [6]: 0.994
normalized growth [28]: 1.02
normalized growth [9]: 0.988
normalized growth [11]: 0.979
normalized growth [12]: 0.974
normalized growth [13]: 0.988
normalized growth [14]: 0.983
normalized growth [16]: 0.996
